Screens deposited in PubChem BioAssay by several laboratories.
SENP8 block-1: SENP8 (human) protease inhibition; Q96LD8; recombinant SENP8, Nedd8 substrate fluorescence; inhibition, % at 20 µM; 0.64% of 360,000 active; AID 602440; in the data active = inhibition mostly above about 40%, no sharp cut-off; inactive = mostly below about 27%
SENP7 block: SENP7 protease inhibition. Q9BQF6. recombinant SENP7, Z-RLRGG-aminoluciferin luminescence, 40 min. inhibition, % at 5 µM. 1.5% of 330,000 active. AID 434973;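 active = inhibition above about 50% at the single test dose, limit read from the data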
Target sequence (Q9BQF6 706-1050 limits assumed): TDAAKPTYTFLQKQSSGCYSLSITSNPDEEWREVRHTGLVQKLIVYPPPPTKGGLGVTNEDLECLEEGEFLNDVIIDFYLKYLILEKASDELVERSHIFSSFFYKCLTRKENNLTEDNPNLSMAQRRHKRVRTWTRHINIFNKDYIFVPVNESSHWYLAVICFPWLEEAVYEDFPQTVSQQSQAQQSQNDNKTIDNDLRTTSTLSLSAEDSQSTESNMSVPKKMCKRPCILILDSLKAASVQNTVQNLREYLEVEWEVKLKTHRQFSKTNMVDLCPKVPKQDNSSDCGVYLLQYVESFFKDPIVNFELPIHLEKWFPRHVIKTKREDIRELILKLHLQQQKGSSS
SENP8 block-2: SENP8 protease inhibition. purified SENP8, Z-RLRGG-aminoluciferin cleavage, luminescence. inhibition, % at 10 µM. 1.2% of 330,000 active; in the data active = inhibition above about 50%
SENP6 block: inhibitors of human SENP6 protease. Recombinant SENP6 catalytic domain, aminoluciferin luminescence. inhibition, % at 10 µM. 1.8% of 330,000 active;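 active = inhibition above about 50% at the single tested dose, limit read from the data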
HSP90 inh: inhibitors of HSP90 luciferase refolding in rabbit reticulocyte lysate. luciferase refolding luminescence, 3 h. inhibition, % at 5.6 µM. 0.91% of 290,000 active. AID 1789;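 active = inhibition above the screen-wide mean plus 3 SD, computed separately per campaign, cut at about 16% in these data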;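 note: inhibitors lower the luminescence because luciferase stays unfolded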
SENP8 confirm: confirmation of human SENP8 protease inhibitors | Recombinant SENP8, Z-RLRGG-aminoluciferin luminescence, 60 min | inhibition, % at 12.5 µM | 40% of 6,200 active | AID 488912 | shares compounds with SENP7 block;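 active = mean inhibition across replicates above about 50%, limit read from the data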
SENP6 conf: confirmation of human SENP6 protease inhibitors; shares compounds with SENP7 block; recombinant SENP6, Z-RLRGG-aminoluciferin luminescence; inhibition, % at 12.5 µM; 58% of 6,200 active; AID 488915
SENP7 conf: human SENP7 inhibition, confirmed; shares compounds with SENP7 block; recombinant SENP7, Z-RLRGG-aminoluciferin luminescence, 40 min; inhibition, % at 12.5 µM; 69% of 6,200 active
Casp3 select: caspase-3 inhibition (SENP selectivity assay); shares compounds with SENP7 block; purified caspase-3, Z-DEVD-aminoluciferin luminescence, 60 min; inhibition, % at 12.5 µM; 60% of 6,200 active;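 active = mean inhibition above about 50%, limit read from the data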
SENP luc ctr: interferes with luciferase luminescence in SENP counter-screen. shares compounds with SENP7 block. Pre-incubated SENP8/Z-RLRGG-aminoluciferin, luciferase luminescence interference. inhibition, % at 12.5 µM. 39% of 6,200 active;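 active = mean inhibition above about 50% when retested at one dose, limit read from the data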
Hits are given with their value; - = inactive; . = not tested or not shown. A selection: hits, their analogues and other compounds. The true share with any hit is near 2.7%.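 Rule for the calls, unless noted: active = mean inhibition above about 50% in the one-dose retest (limit read from the data); inactive = the rest.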

SMILES	SENP8 block-1	SENP7 block	SENP8 block-2	SENP6 block	HSP90 inh	SENP8 confirm	SENP6 conf	SENP7 conf	Casp3 select	SENP luc ctr
Nc1ccc(/C=C/c2ccc3ncccc3c2)cc1	-	74	52	60	-	-	57	80	-	-
COc1ccc(NC(=O)Nc2cccc(OC)c2)cc1	-	-	-	-	-	.	.	.	.	.
O=C(CCNS(=O)(=O)c1ccccc1C(F)(F)F)N1CCCCCCC1	-	-	-	-	.	.	.	.	.	.
O=C(c1cc(-c2ccc(Cl)cc2Cl)on1)N1CCN(C(=O)c2ccco2)CC1	-	-	-	-	-	.	.	.	.	.
COc1ccc(C=C2C(=O)c3ccccc3C2=O)cc1O	-	96.2	94.1	95.1	-	98.3	98.4	101.9	94.0	-
CC(C)C(=O)Nc1ccc(Cc2ccc(NC(=O)C(C)C)c(O)c2)cc1O	-	-	-	-	-	.	.	.	.	.
COc1ccc(C(=O)Nc2cccc(OC)c2)cc1	-	92	79	86	-	-	92	101	96	91
CCc1nc(N2CCN(C(=O)CCCl)CC2)c2c3c(sc2n1)CCCC3	-	.	.	.	.	.	.	.	.	.
O=C(N/N=C/c1c[nH]c2ccccc12)c1ccccc1	-	-	-	-	-	.	.	.	.	.
O=C(O)CSC(C(=O)Nc1ccc(C(F)(F)F)cc1)c1ccccc1 (configuration not stated)	-	-	-	-	-	.	.	.	.	.
CCCOc1ccc(OCCSc2ncccn2)cc1	-	65.2	-	77.8	-	-	54.4	86.5	52.8	-
CCOC(=O)c1ccc(N2CCN(c3ccc(F)cc3)CC2)c(NC(=O)Nc2cccc(OC)c2)c1	-	-	-	-	-	.	.	.	.	.
CC(C)N(CCCNC(=O)Cn1c(=O)c2cccn2c2ccc(F)cc21)Cc1ccccc1	-	61	-	-	-	-	-	-	-	-
O=C(Nc1ccc(C#Cc2ccccc2)cc1)C1CC1	-	68	-	-	-	-	-	64	-	-
CC(C)c1nnc(NC(=O)CC(=O)Nc2ccccc2C(=O)O)s1	-	77.5	70.9	81.0	-	87.2	86.7	97.5	94.3	86.2
COc1cc(OC)cc(C(=O)Nc2ccc([N+](=O)[O-])cn2)c1	-	81	-	-	-	-	-	-	-	-
COC(=O)c1ccccc1NC(=O)Nc1cccnc1	-	-	59	77	-	-	72	95	92	70
CCc1ccc(NC(=O)Nc2cccc(OC)c2)cc1	-	56	53	-	-	-	51	82	-	59
COc1cc(NC(=O)CC(C)S(=O)(=O)c2ccc3c(c2)NC(=O)CO3)cc(OC)c1OC (configuration not stated)	-	-	-	-	-	.	.	.	.	.
C/C(=N\NC(=O)c1cc([N+](=O)[O-])cc([N+](=O)[O-])c1)c1ccco1	-	-	-	-	-	.	.	.	.	.
CCCCOCCCNC(=O)CN1C(=O)c2ccccc2C1=O	-	88.0	-	-	-	-	-	-	-	-
CCOC(=O)c1sc(NC(=O)c2sccc2C)cc1C	-	100	97	99	-	100	101	104	99	97
COc1cc2nc(Nc3ccc(F)cc3)nc(N)c2cc1OC	-	67	51	63	-	66	63	90	61	70
O=C(CCN1CCN(c2ccccc2)CC1)NNC(=O)c1cccc2ccccc12	-	-	-	-	-	.	.	.	.	.
Cc1oc(C(C)(C)C)cc1C(=O)Nc1ccc(C(=O)O)cc1	-	-	-	-	-	.	.	.	.	.
Cc1ccccc1N=C1N=C(N)c2ccccc21	-	-	-	-	-	.	.	.	.	.
COc1cc(/C=C(\C#N)c2nc3ccccc3s2)cc([N+](=O)[O-])c1O	-	-	-	-	-	.	.	.	.	.
CCn1c(SCC(=O)N/N=C/c2ccccc2OCC(=O)O)nnc1-c1ccccc1	.	-	-	70	-	-	-	-	-	-
